According to PubChem BioAssay (EPA / NIEHS):
Several values for one entry are separate records, joined by “and”; a condition that tells them apart may be missing. Equal values may be shown once. Activity calls are given as the source filed them. How the source made its calls: active means hit-call score of the fitted dose curve at least 0.9, where 1 is the maximum; inactive means score below 0.9.

What was measured:
[1] = BSK_CASM3C_SRB: Viability Assessment in the BioMAP Diversity Plus: CASM3C Assay (AID 2283050); conditions: primary human coronary artery smooth muscle cells;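 further: total protein by SRB staining as cytotoxicity measure in parallel cultures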
[2] = read-out: Thrombomodulin, THBD (gene 7056); assay: BSK_CASM3C_Thrombomodulin: BioMAP Diversity Plus: CASM3C Assay for Thrombomodulin Biomarker Activity (AID 2283051); conditions: primary human coronary artery smooth muscle cells; actives raise or lower the signal;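 further: thrombomodulin protein level measured by ELISA 24 h after dosing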
[3] = read-out: Tissue Factor, F3 (gene 2152); assay: BSK_CASM3C_TissueFactor: BioMAP Diversity Plus: CASM3C Assay for Tissue Factor Biomarker Activity (AID 2283052); conditions: primary human coronary artery smooth muscle cells; actives raise or lower the signal;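 further: cell surface tissue factor protein level read by ELISA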
[4] = read-out: Interferon-gamma inducible Protein 10 (IP10), CXCL10 (gene 3627); assay: BSK_hDFCGF_IP10: BioMAP Diversity Plus: hDFCGF Assay for Interferon-gamma inducible Protein 10 (IP10) Biomarker Activity (AID 2283053); conditions: primary human foreskin fibroblasts; actives raise or lower the signal
Method in brief: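 IP-10 levels, quantified by ELISA, are taken from human foreskin fibroblast cultures 24 h after chemical treatment, with DMSO serving as negative control and baseline for bidirectional analysis.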

[5] = read-out: Urokinase-type plasminogen activator receptor (uPAR), PLAUR (gene 5329); assay: BSK_CASM3C_uPAR: BioMAP Diversity Plus: CASM3C Assay for Urokinase-type plasminogen activator receptor (uPAR) Biomarker Activity (AID 2283054); conditions: primary human coronary artery smooth muscle cells; actives raise or lower the signal;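 further: cell-surface uPAR protein level quantified by ELISA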
[6] = read-out: Vascular cell adhesion molecule 1 (VCAM1), VCAM1 (gene 7412); assay: BSK_CASM3C_VCAM1: BioMAP Diversity Plus: CASM3C Assay for Vascular cell adhesion molecule 1 (VCAM1) Biomarker Activity (AID 2283055); conditions: primary human coronary artery smooth muscle cells; actives raise or lower the signal;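 further: VCAM-1 protein level quantified by ELISA on the cells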
[7] = read-out: Epidermal growth factor receptor (EGFR), EGFR (gene 1956); assay: BSK_hDFCGF_EGFR: BioMAP Diversity Plus: hDFCGF Assay for Epidermal growth factor receptor (EGFR) Biomarker Activity (AID 2283057); conditions: primary human foreskin fibroblasts; actives raise or lower the signal
Method in brief: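 Measured by ELISA: EGFR levels on primary human foreskin fibroblasts 24 h after chemical treatment, analysed relative to DMSO with bidirectional fitting.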

[8] = read-out: Interleukin-8 (IL8), CXCL8 (gene 3576); assay: BSK_hDFCGF_IL8: BioMAP Diversity Plus: hDFCGF Assay for Interleukin-8 (IL8) Biomarker Activity (AID 2283058); conditions: primary human foreskin fibroblasts; actives raise or lower the signal
Method in brief: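 Fibroblast monolayers (human foreskin, hDFCGF) received test chemical for 24 h before ELISA detection of IL-8; either increases or decreases relative to DMSO count as activity.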

[9] = BSK_hDFCGF_Proliferation: Cell Proliferation Assessment in the BioMAP Diversity Plus: hDFCGF Assay (AID 2283059); conditions: primary human foreskin fibroblasts;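 further: curves fitted for both rise and fall of signal versus DMSO baseline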
Method in brief: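 This proliferation readout used SRB total-protein staining of human foreskin fibroblasts […], normalized to DMSO with bidirectional curve fitting.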

[10] = read-out: Macrophage colony-stimulating factor (MCSF), CSF1 (gene 1435); assay: BSK_hDFCGF_MCSF: BioMAP Diversity Plus: hDFCGF Assay for Macrophage colony-stimulating factor (MCSF) Biomarker Activity (AID 2283060); conditions: primary human foreskin fibroblasts; actives raise or lower the signal
Method in brief: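 fibroblasts (human foreskin, primary), 24 h post-dose; M-CSF by ELISA; bidirectional fit, DMSO = baseline.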

[11] = BSK_hDFCGF_SRB: Viability Assessment in the BioMAP Diversity Plus: hDFCGF Assay (AID 2283061); conditions: primary human foreskin fibroblasts;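 further: cells exposed to compound for 24 h before the read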
Method in brief: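 SRB-based viability read on primary human skin fibroblasts at 24 h: TCA fixation, 0.1% dye, 560 nm. Gain or loss of signal is fitted against the DMSO negative control.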

[12] = read-out: TIMP metallopeptidase inhibitor 1 (TIMP1), TIMP1 (gene 7076); assay: BSK_hDFCGF_TIMP1: BioMAP Diversity Plus: hDFCGF Assay for TIMP metallopeptidase inhibitor 1 (TIMP1) Biomarker Activity (AID 2283062); conditions: primary human foreskin fibroblasts; actives raise or lower the signal
Method in brief: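 Bidirectional curve fitting against DMSO baseline yielded this endpoint, based on ELISA detection of TIMP-1 in primary human foreskin fibroblasts exposed to compound for 24 h.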

[13] = read-out: Monokine induced gamma interferon (MIG), CXCL9 (gene 4283); assay: BSK_hDFCGF_MIG: BioMAP Diversity Plus: hDFCGF Assay for Monokine induced gamma interferon (MIG) Biomarker Activity (AID 2283063); conditions: primary human foreskin fibroblasts; actives raise or lower the signal
Method in brief: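 Endpoint derived by bidirectional fitting relative to DMSO; MIG quantified via ELISA in primary human foreskin fibroblasts harvested 24 h after dosing.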

[14] = read-out: Matrix Metallopeptidase 1 (MMP1), MMP1 (gene 4312); assay: BSK_hDFCGF_MMP1: BioMAP Diversity Plus: hDFCGF Assay for Matrix Metallopeptidase 1 (MMP1) Biomarker Activity (AID 2283064); conditions: primary human foreskin fibroblasts; actives raise or lower the signal
Method in brief: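 Primary human foreskin fibroblasts exposed to chemicals for 24 h; MMP1 measured by ELISA. Cytotoxicity tracked by SRB staining in parallel cultures; bidirectional fit relative to DMSO.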

[15] = read-out: Vascular cell adhesion molecule 1 (VCAM1), VCAM1 (gene 7412); assay: BSK_hDFCGF_VCAM1: BioMAP Diversity Plus: hDFCGF Assay for Vascular cell adhesion molecule 1 (VCAM1) Biomarker Activity (AID 2283065); conditions: primary human foreskin fibroblasts; actives raise or lower the signal;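 on AC50: VCAM-1 protein level quantified by ELISA after 24 h chemical exposure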
Method in brief: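 Measured after 24 h chemical treatment of primary human skin fibroblasts, VCAM-1 was detected by ELISA and concentration-response analysed in both directions versus DMSO vehicle.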

[16] = read-out: Plasminogen activator inhibitor-1 (PAI1), SERPINE1 (gene 5054); assay: BSK_hDFCGF_PAI1: BioMAP Diversity Plus: hDFCGF Assay for Plasminogen activator inhibitor-1 (PAI1) Biomarker Activity (AID 2283066); conditions: primary human foreskin fibroblasts; actives raise or lower the signal
Method in brief: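 PAI-1 levels, determined by ELISA, served as the endpoint in human foreskin fibroblast cultures exposed to compound for 24 h, with DMSO as baseline.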

[17] = read-out: Intercellular Adhesion Molecule 1 (ICAM1), ICAM1 (gene 3383); assay: BSK_KF3CT_ICAM1: BioMAP Diversity Plus: KF3CT Assay for Intercellular Adhesion Molecule 1 (ICAM1) Biomarker Activity (AID 2283067); conditions: primary human keratinocytes with fibroblasts; actives raise or lower the signal
Method in brief: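 Bidirectional curve fitting against a DMSO baseline was applied to ICAM-1 ELISA signal from primary human skin co-cultures harvested 24 h after treatment, with SRB staining of parallel wells for overt cytotoxicity.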

[18] = read-out: Interferon-gamma inducible Protein 10 (IP10), CXCL10 (gene 3627); assay: BSK_KF3CT_IP10: BioMAP Diversity Plus: KF3CT Assay for Interferon-gamma inducible Protein 10 (IP10) Biomarker Activity (AID 2283068); conditions: primary human keratinocytes with fibroblasts; actives raise or lower the signal
Method in brief: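 Signal is secreted/surface IP-10 by ELISA in a human primary skin co-culture of keratinocytes and foreskin fibroblasts, taken 24 h post-dosing; DMSO served as negative control.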

[19] = BSK_KF3CT_SRB: Viability Assessment in the BioMAP Diversity Plus: KF3CT Assay (AID 2283069); conditions: primary human keratinocytes with fibroblasts;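 further: total protein by sulforhodamine B staining as a cytotoxicity measure; read 24 h after compound addition; fitted for both signal gain and loss against DMSO baseline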
Method in brief: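 Human keratinocyte and foreskin fibroblast co-culture exposed to chemical for 24 h. Total protein measured in parallel cultures by 0.1% sulforhodamine B staining after 10% TCA fixation, read at 560 nm; bidirectional fit relative to DMSO.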

Measured: AC50

CC(C)Cc1ccc(C(C)C(=O)O)cc1 (stereo not drawn)
active: [2] 6.11 µM
inactive: all other assays above

O=C(c1ccc(OCCN2CCCCC2)cc1)c1c(-c2ccc(O)cc2)sc2cc(O)ccc12
active: [1] 34.4 µM | [4] 32.2 µM | [5] 33.4 µM | [7] 9.63 µM | [8] 33.7 µM | [9] 7.34 µM | [11] 24.4 µM | [12] 35.8 µM | [13] 32.1 µM | [14] 31.7 µM | [15] 31.4 µM | [17] 38 µM | [18] 21 µM | [19] 29.2 µM
inactive: [2] | [3] | [6]

CC(=O)CCC=C(C)CCC=C(C)C
active: [6] 25.4 µM | [9] 31.3 µM
not listed: [16]
inactive: all other assays above

CCCCN(CCO)CCO
not listed: [16]
inactive: all other assays above

OCCN1CCOCC1
active: [3] 2.22 µM
not listed: [16]
inactive: all other assays above

O=C(O)C(F)(F)C(F)(F)C(F)(F)C(F)(F)C(F)(F)C(F)(F)C(F)(F)C(F)F
active: [11] 20.1 µM and 15.8 µM
not listed: [16]
inactive: all other assays above

CCn1cc(C(=O)O)c(=O)c2ccc(C)nc21
not listed: [16]
inactive: all other assays above

CC(C)CCCC(C)(C)O
not listed: [16]
inactive: all other assays above

NC(=O)c1c(Cl)cccc1Cl
not listed: [16]
inactive: all other assays above

CCC(=O)OCC=Cc1ccccc1
not listed: [16]
inactive: all other assays above

CC(=O)c1ccc(C)cc1
not listed: [16]
inactive: all other assays above
